Data: PubChem BioAssay
Values joined by “and” are separate entries in the source; they are usually repeats but may differ in a detail not shown here. Equal values may be shown once. Records with an inconclusive call do not appear. Active and inactive are the calls of the source.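 How the source made its calls, unless noted: active means compounds whose cell count with miR-34 switched on is under 0.7 times the count with it off; inactive means the rest.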

What was measured:
[1] = sensitizers of A549 cells to miR-34 induction, primary screen, imaging, A549 dox-inducible miR-34, nuclei and caspase counts (AID 1347080); settings: A549 miR-34 inducible, Hoechst nuclei count, 48 h
[2] = inhibitors of Cryptococcus chitosan production, flow cytometry, Cibacron Brilliant Red staining (AID 1347148; call rule not given here;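 further: compound exposure lasted three days at 37 degrees C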); settings: Cryptococcus neoformans chitosan, stronger effect = lower value; at 10 µM unless noted
[3] = viability rescue of complex I mutant cybrids, primary screen, cell-based, galactose medium, ATP luminescence (AID 1645843;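 active means z-score of at least 1.8 in each of two replicates, scored against plate mean and spread of sample wells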;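 further: positive z means more ATP and so rescue of galactose-driven cybrid death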); settings: complex I mutant cybrid cells, 72 h, stronger effect = higher value
[4] = phospholipid biosynthesis inhibitors in animal cells, primary screen, cell-based, LOPAC library, screen 4 (AID 1347384; call rule not given here); settings: phospholipid biosynthesis inhibition screen, at 10 µM
[5] = survival rescue of mitochondrial mutant cells in low glucose, primary screen, MELAS cybrids, Rieske KO mouse fibroblasts, CellTiter-Glo (AID 1508586;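 active means mean z-score across replicates of 1.96 or higher in either the MELAS or the Rieske mutant cell line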;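 further: z relative to plate mean and SD of compound and empty wells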)
[6] = biological target: NAD(+) hydrolase SARM1 (Homo sapiens) (UniProt Q6SZW1); assay: SARM1 TIR NADase inhibitors, cell lysate, NAD-Glo luminescence (AID 1508614;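 active means compound whose remaining NAD level is above about 45 nM, limit read from the data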); settings: SAM-TIR HEK293T lysate NADase, at 1 µM, stronger effect = higher value
[7] = biological target: Mitogen-activated protein kinase 7 (Homo sapiens) (UniProt Q13164); assay: ERK5 transactivation activators in reporter cells, primary screen, cell-based, HTS (AID 1508626;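 active means luciferase signal above three times the same-plate solvent-only control wells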;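 further: luciferase driven by Gal4-ERK5 fusion binding five Gal4 sites before minimal TATA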); settings: HeLa Gal4-ERK5 transactivation, 18 h, at 5 µM, stronger effect = higher value
[8] = modifiers of HSF1 nuclear foci, imaging, Selleck Cancer Library (AID 1347162; in the data active means plate-normalised HSF1 focus index below about 0.46); settings: human cells, at 10 µM; SSMD: measured here: HSF1 foci SSMD mean; cell count: measured here: cell number; plate-normalised HSF1 focus index: stronger effect = lower value
[9] = JHH-DIPG-1 glioma cell viability, MIPE5.0 library, CellTiter-Glo luminescence, qHTS (AID 1347067; cut-off not given, nearly all actives have AC50 up to about 26 µM;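 further: cells exposed to compound for 48 hours before readout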); settings: JHH-DIPG-1 glioma viability, CellTiter-Glo ATP luminescence
[10] = SU-DIPG-XXV glioma cell viability, MIPE5.0 library, qHTS (AID 1347068; cut-off not given, nearly all actives have IC50 up to about 30 µM)
[11] = stronger effect = lower value, cell number ratio, induced over uninduced
[12] = measured here: relative caspase fold change +Dox/-Dox
[13] = measured here: total cells with miR-34 induction, stronger effect = lower value
[14] = measured here: total cells without miR-34 induction
[15] = MELAS cybrid survival, CellTiter-Glo 48 h, stronger effect = higher value
[16] = Rieske KO mouse fibroblast survival, CellTiter-Glo 72 h

Sequence of NAD(+) hydrolase SARM1 (Homo sapiens) (Q6SZW1 whole entry, looked up, the tested form may be a part): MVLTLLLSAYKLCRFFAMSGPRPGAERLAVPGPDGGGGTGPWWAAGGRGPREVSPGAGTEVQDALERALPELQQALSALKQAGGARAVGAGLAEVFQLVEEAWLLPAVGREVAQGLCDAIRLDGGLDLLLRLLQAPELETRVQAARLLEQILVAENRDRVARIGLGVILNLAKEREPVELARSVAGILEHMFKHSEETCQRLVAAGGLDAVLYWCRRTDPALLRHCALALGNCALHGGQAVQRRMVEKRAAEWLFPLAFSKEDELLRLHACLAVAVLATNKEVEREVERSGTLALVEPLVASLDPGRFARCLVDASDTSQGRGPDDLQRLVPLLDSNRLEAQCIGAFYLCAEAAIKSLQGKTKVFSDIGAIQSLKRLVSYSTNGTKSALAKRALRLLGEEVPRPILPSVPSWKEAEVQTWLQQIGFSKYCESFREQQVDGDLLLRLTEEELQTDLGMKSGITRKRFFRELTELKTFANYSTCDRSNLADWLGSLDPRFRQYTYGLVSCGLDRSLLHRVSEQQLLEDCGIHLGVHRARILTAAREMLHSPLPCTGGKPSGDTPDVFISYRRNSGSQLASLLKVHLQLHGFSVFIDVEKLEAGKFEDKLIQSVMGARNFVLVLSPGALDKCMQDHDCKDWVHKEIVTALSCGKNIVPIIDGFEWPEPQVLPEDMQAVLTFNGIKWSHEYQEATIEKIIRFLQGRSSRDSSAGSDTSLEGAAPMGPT
Sequence of Mitogen-activated protein kinase 7 (Homo sapiens) (Q13164 whole entry, looked up, the tested form may be a part): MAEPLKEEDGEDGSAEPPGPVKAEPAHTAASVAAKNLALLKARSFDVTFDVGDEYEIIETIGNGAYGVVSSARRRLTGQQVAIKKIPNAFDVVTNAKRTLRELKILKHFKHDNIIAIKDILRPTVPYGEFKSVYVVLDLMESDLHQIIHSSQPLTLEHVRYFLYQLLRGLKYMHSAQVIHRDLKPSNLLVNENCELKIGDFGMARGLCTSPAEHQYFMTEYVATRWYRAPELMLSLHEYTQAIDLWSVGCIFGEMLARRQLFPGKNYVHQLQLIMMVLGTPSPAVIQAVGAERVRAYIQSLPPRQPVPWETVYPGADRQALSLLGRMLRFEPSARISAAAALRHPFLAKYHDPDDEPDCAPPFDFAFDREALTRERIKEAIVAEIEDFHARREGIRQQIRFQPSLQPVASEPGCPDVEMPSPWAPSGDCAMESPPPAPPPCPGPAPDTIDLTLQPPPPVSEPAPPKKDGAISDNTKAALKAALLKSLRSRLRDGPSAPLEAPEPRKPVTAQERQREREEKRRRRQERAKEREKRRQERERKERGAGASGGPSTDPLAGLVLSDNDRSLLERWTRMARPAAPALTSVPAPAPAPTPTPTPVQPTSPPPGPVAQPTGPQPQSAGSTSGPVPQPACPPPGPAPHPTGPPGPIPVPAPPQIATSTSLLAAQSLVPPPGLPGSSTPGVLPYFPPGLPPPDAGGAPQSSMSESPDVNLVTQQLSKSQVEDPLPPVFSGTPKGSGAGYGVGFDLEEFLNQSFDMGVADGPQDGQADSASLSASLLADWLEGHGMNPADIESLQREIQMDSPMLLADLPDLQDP

| SMILES | fold change [1, 11] | fold change [1, 12] | cell count [1, 13] | cell count [1, 14] | fold fluorescence [2] | z-score [3] | outcome [4] | z-score [5, 15] | z-score [5, 16] | remaining NAD [6] | luciferase signal [7] | SSMD [8] | cell count [8] | plate-normalised HSF1 focus index [8] | AC50 [9] | outcome [10] |
| --- | --- | --- | --- | --- | --- | --- | --- | --- | --- | --- | --- | --- | --- | --- | --- | --- |
| CCCc1c(OCCCCc2nn[nH]n2)ccc(C(C)=O)c1O | 0.952 (inactive) and 0.923 (inactive) and 1.01 (inactive) | 1 and 1.28 and 1.02 | 9490 and 5900 and 5660 | 9970 and 6400 and 5590 | 4.57 (inactive) | 2.16 (active) | – | – | – | – | – | – | – | – | – | – |
| C=CC(N)CCC(=O)O (configuration not stated) | 0.942 (inactive) and 0.866 (inactive) and 0.941 (inactive) | 1.9 and 1.11 and 2.08 | 9530 and 8830 and 11000 | 10100 and 10200 and 11700 | – | 0.155 (inactive) | inactive | -0.0921 (inactive) | 0.0881 | 10 nM (inactive) | 92 AU (inactive) | – | – | – | – | – |
| C[C@]12CC[C@@H]3c4ccc(O)cc4CC[C@H]3[C@@H]1CCC2=O | 0.96 (inactive) and 0.932 (inactive) and 0.881 (inactive) | 1.22 and 1.44 and 1.06 | 9000 and 8450 and 7620 | 9370 and 9060 and 8650 | – | -0.23 (inactive) and -0.335 (inactive) | inactive | 0.711 (inactive) and 0.373 (inactive) | 0.46 and -0.298 | 10 nM (inactive) | 28 AU (inactive) | 2.44 | 6870 | 1.13 (inactive) | – | – |
| O=C1Nc2ccc(Cl)cc2[C@@](C#CC2CC2)(C(F)(F)F)O1 | 0.73 (inactive) and 0.903 (inactive) | 1.52 and 0.886 | 6400 and 6960 | 8760 and 7710 | – | -1.77 (inactive) and -2 (inactive) | – | 1.16 (inactive) and -1.54 (inactive) | 0.346 and 0.0528 | – | – | – | – | – | 20.9 µM (active) | – |
| CCOC(=O)O[C@]1(C(=O)OCCl)CC[C@H]2[C@@H]3CCC4=CC(=O)C=C[C@]4(C)[C@H]3[C@@H](O)C[C@@]21C | – | – | – | – | – | – | – | 0.475 (inactive) | 0.287 | – | – | – | – | – | – | inactive |
| CCN(CC)CCNC(=O)c1cc(S(C)(=O)=O)ccc1OC | 0.998 (inactive) and 0.882 (inactive) and 0.896 (inactive) | 1.76 and 0.709 and 3.36 | 9610 and 9280 and 12200 | 9630 and 10500 and 13600 | – | 0.285 (inactive) | inactive | 0.496 (inactive) | -0.0746 | 10 nM (inactive) | 80 AU (inactive) | – | – | – | – | – |
| CC(=O)N[C@@H](CS)C(=O)O | 1.05 (inactive) and 0.885 (inactive) and 0.922 (inactive) | 0.401 and 1.12 and 0.735 | 10500 and 7510 and 10400 | 9960 and 8480 and 11200 | – | 0.55 (inactive) | inactive | -0.217 (inactive) and 0.201 (inactive) | 0.862 and -0.824 | 10 nM (inactive) | 40 AU (inactive) | – | – | – | – | – |
| CN(C)CCOC(=O)COc1ccc(Cl)cc1 | 1.05 (inactive) and 0.847 (inactive) and 0.935 (inactive) | 2.3 and 1.11 and 0.787 | 9260 and 9320 and 8720 | 8800 and 11000 and 9330 | – | 1.14 (inactive) | inactive | -0.229 (inactive) and 0.0507 (inactive) | -0.156 and 1.13 | 10 nM (inactive) | 64 AU (inactive) | – | – | – | – | – |
| O=C(O)[C@@H]1[C@H]2C[C@H]3c4[nH]c5ccccc5c4CCN3C[C@@H]2CC[C@@H]1O | 0.933 (inactive) | 1.33 | 7540 | 8080 | – | – | – | – | – | – | – | – | – | – | – | – |
| CCN(CC)CCNC(=O)c1ccc(NC(C)=O)cc1 | 1.04 (inactive) and 0.905 (inactive) | 1.99 and 4.44 | 10300 and 12600 | 9910 and 14000 | – | 0.34 (inactive) | inactive | – | – | 10 nM (inactive) | 32 AU (inactive) | – | – | – | – | – |
| C[N+]1(CCCCC[N+]2(C)CCCC2)CCCC1 | 1.07 (inactive) and 0.91 (inactive) | 0.597 and 1.28 | 10400 and 8690 | 9650 and 9550 | – | 0.235 (inactive) | inactive | 0.607 (inactive) | 0.539 | – | 108 AU (inactive) | – | – | – | – | – |
| NS(=O)(=O)c1cc2c(cc1Cl)NC(C1CC3C=CC1C3)NS2(=O)=O (configuration not stated) | 0.998 (inactive) and 0.957 (inactive) and 0.847 (inactive) | 1.34 and 0.752 and 2.93 | 9070 and 9210 and 11400 | 9090 and 9620 and 13400 | – | 0.71 (inactive) and 0.55 (inactive) | inactive | – | – | – | 84 AU (inactive) | – | – | – | – | – |
| Nc1c2c(nc3ccccc13)CCCC2O (configuration not stated) | 0.95 (inactive) and 0.845 (inactive) and 0.969 (inactive) | 0.943 and 1.26 and 0.952 | 9940 and 8540 and 10300 | 10500 and 10100 and 10600 | – | 0.445 (inactive) and 0.48 (inactive) | inactive | 1.73 (inactive) and -0.394 (inactive) | 0.362 and -0.175 | – | 36 AU (inactive) | – | – | – | – | – |
